Compound activity as filed in PubChem.
Compounds with a hit are over-represented: about 7.5% of the library has one in this group of screens.
Vaccinia Venus: qHTS for Stage-Specific Inhibitors of Vaccinia Orthopoxvirus: Venus Reporter Primary qHTS. AID 720580, 2013. Vaccinia virus Venus reporter expression, fluorescence. 330,000 compounds, 0.46% hits. Potency, µM (highest dose often 36.5 µM), for inactives: at the top dose activity change, negative = inhibition, usual class: inhibitors; calls by dose curve; tested in A549 cells; note: potency is the fitted concentration of half-maximal effect; nearly all actives have a fitted effect of over 30% in size
FBPA Giardia inh: qHTS Assay for Inhibitors of Fructose-1,6-bisphosphate Aldolase from Giardia Lamblia. Potency, µM (titrated, usually from 59.6 µM), without a hit: at the highest dose activity, negative = inhibition, most hits filed as inhibitors. AID 2451, 2010. purified Giardia FBPA. 290,000 compounds, 0.71% hits. A8B2U2; note: potency is the fitted concentration of half-maximal effect; nearly all actives have a fitted effect of over 55% in size
Target sequence (A8B2U2 whole entry, looked up): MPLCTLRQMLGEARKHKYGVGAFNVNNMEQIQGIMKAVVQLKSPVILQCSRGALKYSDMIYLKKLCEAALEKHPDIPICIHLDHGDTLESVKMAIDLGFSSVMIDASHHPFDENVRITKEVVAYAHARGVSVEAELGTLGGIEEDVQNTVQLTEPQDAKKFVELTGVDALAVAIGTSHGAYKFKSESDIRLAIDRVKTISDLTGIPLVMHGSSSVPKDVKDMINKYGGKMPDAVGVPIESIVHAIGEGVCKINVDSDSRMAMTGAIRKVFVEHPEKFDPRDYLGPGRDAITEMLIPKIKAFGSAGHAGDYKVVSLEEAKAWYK
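Giardia FBPA (40 nM reagent) was preincubated 10 min at RT with compound (up to 57.5 uM final), then substrate plus GAPDH/TPI/NAD/arsenate coupling system with diaphorase/resazurin was added; resorufin fluorescence (525/598 nm) was read after 20 min.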
FMDV inh: High Throughput Screening for Foot and Mouth Disease Virus Antivirals; FMDV antiviral cell-based qHTS; Potency, µM (doses to about 57.9 µM), inactives show at the top dose activity change, negative = inhibition, hits mostly inhibitors; 410,000 compounds, 1.2% hits; calls by dose curve; tested in HEK293T cells; note: read-out not given here; potency is the fitted concentration of half-maximal effect; nearly all actives have a fitted effect of over 45% in size
VACV mCherry inh: qHTS for Stage-Specific Inhibitors of Vaccinia Orthopoxvirus: mCherry Reporter Primary qHTS; Vaccinia virus mCherry reporter infection, fluorescence; Potency, µM (titrated, usually from 36.5 µM), inactives show at the highest dose activity change, negative = inhibition, actives largely listed as inhibitors; 310,000 compounds, 0.63% hits; AID 720579, 2013; calls by dose curve; tested in A549 cells; note: potency is the fitted concentration of half-maximal effect; nearly all actives have a fitted effect of over 35% in size
HCMV antiviral: qHTS Assay for inhibitors of the human cytomegalovirus (HCMV); AID 1259415, 2018; 410,000 compounds, 4.5% hits; HFF cells, HCMV-luciferase reporter, 72 h; hits give low values; activity change, negative = inhibition, % at 57.5 µM; in the data active = activity change below about -60%; inconclusive = no clear call, values can overlap the other calls; inactive = above about -39%
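Steps: HFFs plated, 16 h 37C; compounds added; HCMV-luciferase added to MOI 1 PFU/cell; 72 h 37C; OneGlo reagent, 5 min room temperature; luminescence read, normalized to controls.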
HCV inhibitor: qHTS Assay for Inhibitors of Hepatitis C Virus (HCV); Huh7.5.1 HCVcc-Cre infection, luciferase reporter, 44 h; Potency, µM (highest dose often 41.8 µM), for the others: top-dose activity change, negative = inhibition, actives largely listed as inhibitors; 340,000 compounds, 3.4% hits; AID 651820, 2012; note: potency is the fitted concentration of half-maximal effect
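Cells (1,000/well) were plated 4 h before compound, then infected with HCVcc-Cre virus (~0.5 moi). After 44 h further culture, infection was read as luciferase luminescence following a 15 min substrate incubation at room temperature.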
The depositor's hits bear a star; i = inactive; u = inconclusive; x = no result given; ! = not active in a repeat. Unless noted, calls come from the whole dose curve; as a rule, active = well fitted curve in the direction sought with a large enough effect; inconclusive = small, poorly fitted or top-dose-only effect, or another doubt; inactive = no such curve, though single readings can be large; an effect the other way counts as inactive or inconclusive. % is set by controls: 0 for no effect and ±100 for the full control effect.

SMILES	Vaccinia Venus	FBPA Giardia inh	FMDV inh	VACV mCherry inh	HCMV antiviral	HCV inhibitor
COCC(=O)Nc1cc(C(=O)N2CCC(c3ccccc3)CC2)cc2nc(-c3ccccc3)n(C)c12	-1.9%	x	21.8%	i	x	x
COC1=C(OC)C(=O)C(C/C=C(\C)CC/C=C(\C)CC/C=C(\C)CC/C=C(\C)CC/C=C(\C)CC/C=C(\C)CC/C=C(\C)CC/C=C(\C)CC/C=C(\C)CCC=C(C)C)=C(C)C1=O	x	4.7%	x	x	x	x
COc1cc(OC)nc(-n2ncc(Br)c(Br)c2=O)n1	11.2µM*	5.1%	10µM*	u	-104.8*	3.98µM*
COc1ccccc1C(=O)N/C(=C\c1cn(C)c2ccccc12)C(=O)NCCCn1ccnc1	-11.1%	x	10.4%	u	9.3	2.2%
CCOC(=O)c1ccc(NC2c3ccccc3C(=O)N2c2ccccn2)cc1 (stereo not given)	-14.7%	-14.2%	-1.3%	-16.8%	12.5	8.0%
Cc1coc2c(C)c3oc(=O)c(CCC(=O)NCc4ccccn4)c(C)c3cc12	7.0%	13.2%	-10.2%	-8.0%	u	u
Cc1ccc(NS(=O)(=O)c2ccc3c(c2)oc(=O)n3C)cc1F	-16.1%	5.9%	1.4%	-21.1%	u	-2.8%
CC(C)OC(=O)c1ccccc1C(=O)c1ccc(N)c([N+](=O)[O-])c1	-8.2%	-7.3%	0.7%	-7.2%	2.7	-8.2%
CCOC(=O)Cc1csc(NC(=O)/C=C/c2cccc(Br)c2)n1	-10.2%	-3.9%	u	u	-38.7	11.2µM*
CCN(CC)CCCNC(=O)CSc1c2c(nc3cc(Cl)ccc13)CCCC2	u	-2.8%	31.6µM*	-12.9%	-107.0*!	10µM*
CCN(CC)S(=O)(=O)c1cc(C)ccc1NC(=S)Nc1cccnc1	-19.1%	-15.5%	-8.5%	-19.0%	-68.8*	11.2µM*
O=C(CCCN1C(=O)/C(=C/c2ccc(F)cc2)SC1=S)NCCCn1ccnc1	232.0%	6.3%	15.5%	33.2%	-67.3*	-3.0%
CNC(=O)c1cccc(-c2ccc3ncc(-c4cccc(C(=O)NCCN(C)C)c4)n3n2)c1	x	x	x	x	-29.5	x
CCOc1ccccc1N(CC(=O)Nc1c(C)n(C)n(-c2ccccc2)c1=O)S(=O)(=O)c1ccccc1	x	-5.9%	10.8%	x	-77.7*	9.2%
CSc1cccc(NC(=O)C2CCCN(c3ncnc4c3nc3n4CCCCC3)C2)c1 (stereo not given)	x	9.0%	u	x	u	22.4µM*
Cc1ccc(-c2nnc(Nc3cccc(O)c3)c3ccccc23)cc1S(=O)(=O)NCC1CCCO1 (stereo not given)	-9.6%	x	13.0%	-26.4%	u	x
COc1ccc(C(=O)c2ccc(N(C)C)cc2)c(OC)c1	x	-3.0%	13.1%	x	66.4	u
COc1cccc(-n2ccnc2SCC(=O)Nc2ccc(Cl)c(Cl)c2)c1	-8.5%	x	-6.5%	i	-61.1*	x
OC(Cc1ccnc2ccccc12)C(Cl)(Cl)Cl (stereo not given)	-13.1%	x	u	-13.8%	-80.2*	11.2µM*
CC(N)c1csc(NC(=O)Nc2cccc(C(F)(F)F)c2)n1 (stereo not given)	-24.3%	x	-16.2%	10.8%	-68.2*	x
CC(C)NS(=O)(=O)c1ccc(CCC(=O)NCc2ccncc2)cc1	-14.7%	-15.1%	-1.6%	-13.5%	-13.7	3.9%
COCCn1c(=O)[nH]c2cc(C(=O)NCc3ccccc3Cl)ccc2c1=O	17.6%	x	-12.5%	u	-68.7*	x
O=C(CSc1nc2c(sc3ccccc32)c(=O)n1Cc1ccco1)NCC1CCCO1 (stereo not given)	-13.6%	5.4%	0.0%	-15.7%	-11.1	-2.6%
COc1ccc(/C=N/Nc2nc(N3CCCCC3)nc(N3CCCCC3)n2)cc1[N+](=O)[O-]	u	1.4%	-24.7%	u	-74.2*	3.55µM*
Cc1cc(O)c2c(c1)C(=O)C13C(=C2O)C(=O)[C@H]2[C@@H](O)[C@@H]1[C@H]1[C@H](O)[C@@H]3C(=O)C3=C(O)c4c(O)cc(C)cc4C(=O)C312 (stereo not given in full)	u	x	-2.8%	u	x	10µM*
SMILES	Vaccinia Venus	FBPA Giardia inh	FMDV inh	VACV mCherry inh	HCMV antiviral	HCV inhibitor
COc1ccc(CCNC(=O)c2c(C)oc3ncnc(N4CCOCC4)c23)c(OC)c1	-12.7%	x	0.5%	-19.1%	-2.0	x
COc1ccc(C2SCC(=O)N2CCc2ccc(OC)c(OC)c2)cc1 (stereo not given)	x	-11.3%	u	x	-70.7*	11.2µM*
COc1ccc(-n2c(C)c(C(C)=O)c3cc(OC(C)=O)ccc32)cc1	x	8.0%	-14.1%	x	-79.5*	u
COc1ccccc1C(=O)NCC(=O)NCCc1ccc(Cl)cc1	1.5%	1.9%	0.6%	i	-23.8	8.1%
O=C(CSc1nnc2scc(-c3ccccc3)n12)Nc1nsc(-c2ccccc2)n1	x	-9.6%	31.6µM*	x	u	11.2µM*!
O=C(COc1nncc2ccccc12)Nc1ccc(F)c(F)c1	-7.3%	-3.2%	-11.5%	-21.1%	-101.5*	19.8%
COc1ccc(C(=O)Nc2oc(-c3ccccc3)c(-c3ccccc3)c2C#N)cc1OC	-1.6%	-1.2%	x	i	11.9	11.2µM*
CCOc1ccc(CCNC(=O)C2CCCN(c3ncnc4c3nc3n4CCCCC3)C2)cc1 (stereo not given)	-12.2%	-1.4%	-23.9%	-10.4%	26.1	u
C/C(Cn1cnc([N+](=O)[O-])n1)=N\NC(=O)c1ccc(F)cc1	x	-15.3%	-5.2%	x	83.8	-3.2%
CSCCC(c1nnnn1-c1c(C)cccc1C)N1CCN(C/C=C/c2ccccc2)CC1 (stereo not given)	-17.8%	x	-16.3%	i	-18.2	x
Cc1ccccc1N=Nc1c(O)[nH]c2ccccc12	-2.9%	x	71.8%	-7.9%	76.3	17.1%
CC/C(=C(\c1ccc(O)cc1)c1ccc(OCCN(C)C)cc1)c1ccccc1	u	6.1%	-13.9%	-15.8%	-66.8*	u
CCOC(=O)c1sc2nc(C)nc(N3CCCCC3C)c2c1C (stereo not given)	-2.8%	-13.5%	-13.3%	-14.2%	-73.4*	-29.2%
Cn1nc(C(=O)N2CCCC2)c2ccccc2c1=O	x	-0.1%	0.0%	x	33.4	18.5%
COc1ccccc1-c1csc2ncnc(Sc3nnnn3C)c12	x	x	u	x	-73.8*	x
CC(Oc1ccc(Cl)cc1Cl)C(=O)Nc1ccc2oc(-c3ccncc3)nc2c1 (stereo not given)	x	-1.0%	u	x	-73.6*	7.08µM*
COc1ccc(C(=O)OCC(=O)N2CCN(C(=O)c3ccco3)CC2)c(OC)c1OC	-11.7%	x	0.4%	-20.8%	-102.3*	x
Cc1ccc(-c2csc(NC(=S)NC(=O)/C=C/c3ccco3)n2)cc1	x	x	15.4%	x	-37.0	12.6µM*
Cc1cccc2c(C(O)c3cn(C)c4ccccc34)c[nH]c12 (stereo not given)	15.4%	x	x	-10.8%	x	x
CCCC(=O)N1c2nc(C(C)C)nn2C2(CCCCC2)[C@@H]2CCCC[C@@H]21	-23.3%	x	-6.0%	-17.5%	-75.3*	x
